Bioassay records as filed in PubChem BioAssay.
Tau fluor counter = counter-screen for tau fibril formation inhibitors | tau K18 P301L Alexa594 fluorescence, heparin fibrillization | Potency, µM (titrated, usually from 57.7 µM), for inactives: at the highest dose activity change, negative = decrease | actives 0.93% (n = 280,000) | AID 1463; also: nearly all actives have a fitted effect of over 55% in size
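Human K18 P301L tau (15 uM unlabeled plus 0.24 uM Alexa 594-labeled, final) in 100 mM sodium acetate pH 7 was mixed with compound and 20 uM heparin and incubated 6 hr at 37 C.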
Tau FP inhib = tau fibrillization inhibition (FP) | P10636 | K18 P301L tau heparin fibrillization, Alexa594 FP, 6 h | Potency, µM (titrated, usually from 57.7 µM), for the others: top-dose activity, negative = inhibition, actives largely listed as inhibitors | actives 0.39% (n = 280,000) | AID 1468; also: nearly all actives have a fitted effect of over 55% in size
Target sequence (P10636 561-689 P618L limits assumed): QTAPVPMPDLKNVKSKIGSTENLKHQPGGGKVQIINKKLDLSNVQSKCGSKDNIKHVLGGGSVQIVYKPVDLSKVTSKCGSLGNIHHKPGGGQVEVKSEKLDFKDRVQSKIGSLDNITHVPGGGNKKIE
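Quantitative HTS format: compounds meet 15 uM recombinant K18 P301L tau and Alexa 594-tau tracer in 100 mM sodium acetate pH 7; 20 uM heparin triggers fibrillization at 37 C over 6 hr; FP gives the signal.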
TR SRC2 fluor cs = Texas Red fluorescence interference in TRb-SRC2 counter-screen; TRb/SRC2 Texas Red total fluorescence interference; Potency, µM (doses to about 106 µM), inactives show at the top dose fluorescence change, negative = quenching; actives 0.29% (n = 280,000); AID 1479; active = well fitted curve in either direction with a large enough effect; inconclusive = small, poorly fitted or top-dose-only effect
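Flags fluorescent or light-absorbing compounds by total fluorescence, S + 2P, at 555 nm excitation and 632 nm emission. Mixture: 20 nM Texas Red SRC2 peptide, 0.6 uM human TRb LBD, 1 uM T3, 5% DMSO; compound exposure 5 h at ambient temperature.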
Tau fibril ThT = inhibitors of human tau fibril formation, thioflavin T binding; recombinant tau K18 P301L, heparin-induced fibrillization, ThT fluorescence; Potency, µM (titrated, usually from 57.4 µM), inactives show at the highest dose activity, negative = inhibition, most hits filed as inhibitors; actives 2.1% (n = 270,000); P10636; also: nearly all actives have a fitted effect of over 55% in size
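ThT emission at 510 nm, taken 1 hr after adding 30 uM dye, quantifies aggregates formed when 20 uM heparin acts on human tau K18 P301L for 6 hr at 37 C.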
TRb-SRC2 inh = inhibitors of human thyroid hormone receptor beta-SRC2 interaction | P10828 | TRbeta-SRC2 peptide binding, fluorescence polarization; receptor liganded with 1 µM T3 | Potency, µM (doses to about 106 µM), for inactives: at the top dose activity change, negative = inhibition, usual class: inhibitors | actives 0.065% (n = 280,000) | AID 1469;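 also: plate controls were bound peptide for no effect and peptide without receptor for full effect; nearly all actives have a fitted effect of over 50% in size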
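Each compound concentration gave % activity, normalized to unbound and bound Texas Red SRC2 controls, from polarization read after 5 hr ambient incubation with T3-loaded human TRb LBD.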
* = called active by the depositor; [ ] = another dose, or the depositor's remark. Only some compounds are listed: those with a hit (about 3% of all), similar ones and a draw of the others. Unless noted, calls follow the shape of the dose curve; as a rule, active = well fitted curve in the direction sought with a large enough effect; inconclusive = small, poorly fitted or top-dose-only effect, or another doubt; inactive = no such curve, though single readings can be large; an effect the other way counts as inactive or inconclusive. Unless noted, % is scaled to controls: 0 for no effect and ±100 for the full control effect; potency is read from the fitted curve at half-maximal effect.

Results for COc1cccc(NC(=O)CSc2nc3ccc(NC(=O)c4ccco4)cc3s2)c1 ?
Tau fluor counter: 16µM*[quencher]; Tau FP inhib: inconclusive; TR SRC2 fluor cs: -2%; Tau fibril ThT: 9%; TRb-SRC2 inh: inconclusive

Results for COC(=O)C(C(=O)OC)C1c2ccccc2C=C(C)N1C(=O)OC (stereo not given) ?
Tau fluor counter: -2%[11.6 µM]; Tau FP inhib: 5%[11.6 µM]; TR SRC2 fluor cs: -3%[11.2 µM]; Tau fibril ThT: -5%[11.5 µM]; TRb-SRC2 inh: -1%[11.2 µM]

What do the screens show for `CC1CCC(C(C)C)C(OC(=O)COC(=O)c2cc(O)ccc2N)C1` (stereo not given)?
Tau fluor counter: 11µM*[quencher]; Tau FP inhib: inconclusive; TR SRC2 fluor cs: -1%; Tau fibril ThT: -14%; TRb-SRC2 inh: -2%

Results for CCc1cccc(C)c1NC(=O)CN1C(=O)C2(SCC(=O)N2c2cc(C)cc(C)c2)c2ccccc21 (stereo not given) ?
Tau fluor counter: -17%; Tau FP inhib: -1%; TR SRC2 fluor cs: -3%; Tau fibril ThT: -12%; TRb-SRC2 inh: -2%

Results for CSc1ccc(C2CC(=O)Oc3c2c(=O)n(C)c2ccccc32)cc1 (stereo not given) ?
Tau fluor counter: -15%; Tau FP inhib: -4%; TR SRC2 fluor cs: 0%; Tau fibril ThT: -12%; TRb-SRC2 inh: -2%

How did C#CC(C)OC(=O)Nc1cccc(Cl)c1 (stereo not given) do in these assays?
TR SRC2 fluor cs: -2%; TRb-SRC2 inh: 0%

What do the screens show for `COCCNC(=O)c1ccc(-n2c(-c3ccccc3)cc3c2CCCCC3)cc1`?
Tau fluor counter: inconclusive; Tau FP inhib: 25µM*; TR SRC2 fluor cs: 6%; Tau fibril ThT: -9%; TRb-SRC2 inh: 4%

Results for O=C(Nc1cccc([N+](=O)[O-])c1)Nc1cccc([N+](=O)[O-])c1 ?
Tau fluor counter: inconclusive; Tau FP inhib: -14%; TR SRC2 fluor cs: -5%; Tau fibril ThT: inconclusive; TRb-SRC2 inh: 7%

What do the screens show for `COc1ccc(-c2cc(C(F)(F)F)n3nc(C(=O)Nc4cc(C(F)(F)F)ccc4Cl)cc3n2)cc1OC`?
Tau fluor counter: -12%; Tau FP inhib: -1%; TR SRC2 fluor cs: 5%; Tau fibril ThT: -12%; TRb-SRC2 inh: 8%

What do the screens show for `COc1ccc(O)c(N)c1`?
Tau fluor counter: 13µM*[quencher]; Tau FP inhib: 11µM*; TR SRC2 fluor cs: 10%; Tau fibril ThT: 4.5µM*; TRb-SRC2 inh: inconclusive

How did Cc1oc2c(c1C(=O)c1ccccc1)C(=O)C(=O)c1ccccc1-2 do in these assays?
Tau fluor counter: -22%; Tau FP inhib: inconclusive; TR SRC2 fluor cs: 0%; Tau fibril ThT: 7.9µM*; TRb-SRC2 inh: inconclusive

How did O=C1NN(c2ccc(F)c(Cl)c2)C(=O)/C1=C\c1cccc(OC(=O)c2cccs2)c1 do in these assays?
Tau fluor counter: inconclusive; Tau FP inhib: -11%; TR SRC2 fluor cs: -5%; Tau fibril ThT: 20µM*; TRb-SRC2 inh: -3%

What do the screens show for `COc1ccc(C2C(=O)N(C3CCC(C)CC3)CC(=O)N2CCc2ccccc2)cc1OC` (stereo not given)?
Tau fluor counter: 2%; Tau FP inhib: 2%; TR SRC2 fluor cs: -2%; Tau fibril ThT: 9%; TRb-SRC2 inh: -6%

What do the screens show for `COc1cccc(Nc2nnc(SCc3nc4ccccc4s3)s2)c1`?
Tau fluor counter: 14µM*[quencher]; Tau FP inhib: -13%; TR SRC2 fluor cs: -4%; Tau fibril ThT: inconclusive; TRb-SRC2 inh: 2%

What do the screens show for `COc1ccc2c(c1)-c1nc(NC(=O)c3ccccc3F)sc1CC2`?
Tau fluor counter: inconclusive; Tau FP inhib: inconclusive; TR SRC2 fluor cs: inconclusive; Tau fibril ThT: inconclusive; TRb-SRC2 inh: -4%

How did COc1ccc(NC(=O)Cn2c(=O)n(-c3ccc(Cl)cc3)c(=O)c3c(C)c(C(=O)N(C)C)sc32)cc1Cl do in these assays?
Tau fluor counter: -22%; Tau FP inhib: 2%; TR SRC2 fluor cs: 0%; Tau fibril ThT: inconclusive; TRb-SRC2 inh: -3%

How did O=C1NC2(O)C(=O)c3ccccc3C2(O)N1 (stereo not given) do in these assays?
Tau fluor counter: 2%; Tau FP inhib: 6%; TR SRC2 fluor cs: -2%; Tau fibril ThT: 1%; TRb-SRC2 inh: 3%
